# Screening data from PubChem BioAssay.
# The list is not random: actives were taken first. Their share in the collection is about 21%.
# Shiga toxin inh = blocks Shiga toxin action in Vero cells. Vero cells, Shiga toxin protein synthesis inhibition reporter. inhibition, % at 38.7 µM. actives 9.2% (n = 290,000); in the data active means inhibition mostly above about 28%, no sharp cut-off; inactive means mostly below about 43%; further: 0% is about no effect
# Pf growth 96h = P. falciparum growth inhibition at 96 hour, primary screen for plastid delayed-death inhibitors; Potency, µM (highest dose often 28.7 µM), without a hit: at the top dose activity change, negative = inhibition, actives largely listed as inhibitors; actives 6.9% (n = 320,000); P. falciparum luciferase reporter growth, 96 h; further: potency means the concentration at half of the fitted maximal effect; on the % scale 0 is the no-effect control and ±100 the full control effect
#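 Readout is luminescence from an integrated firefly luciferase in P. falciparum. Red cells, 2% hematocrit and 0.05% parasitemia final, were cultured with compound through two parasite generations (96 hours) at 37 C, 5% CO2.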
# Pf growth 48h = inhibits P. falciparum growth in the first generation, 48 h; AID 504832; actives 5.9% (n = 310,000); P. falciparum luciferase growth in erythrocytes, 48 h; Potency, µM (titrated, usually from 28.7 µM), without a hit: at the highest dose activity change, negative = inhibition, most hits filed as inhibitors; further: potency means the concentration at half of the fitted maximal effect; on the % scale 0 is the no-effect control and ±100 the full control effect
#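 Cell-based growth assay: transgenic P. falciparum expressing firefly luciferase, cultured in red cells within RPMI 1640 containing 0.5% w/v Albumax, 24 mM bicarbonate and gentamycin. A drop in luciferase activity indicates inhibition.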
# HCV inh = blocks hepatitis C virus. Huh7.5.1 HCVcc-Cre infection, luciferase reporter, 44 h. AID 651820. Potency, µM (highest dose often 41.8 µM), for the others: at the top dose activity change, negative = inhibition, usual class: inhibitors. actives 3.4% (n = 340,000); further: potency means the concentration at half of the fitted maximal effect; on the % scale 0 is the no-effect control and ±100 the full control effect
#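 Cells seeded at 1,000/well and cultured 4 h, then compounds added followed by HCVcc-Cre virus (~0.5 moi). After 44 h further culture, luciferase substrate was added, plates held 15 min at room temperature, and luminescence read for 15 sec.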
# Cycloheximide cs = counter-screen for Shiga toxin inhibitors: cycloheximide protein synthesis inhibition; cell reporter, cycloheximide protein synthesis inhibition counterscreen; max response, %; actives 12% (n = 300,000); AID 2314; in the data active means max response mostly above about 13%, no sharp cut-off; inactive means mostly below about 14%; further: read at 38.3 µM for the half of the compounds with a filed dose; 0% is about no effect
# AMA1 RON2 block = disrupts binding of P. falciparum AMA1 to RON2 | AID 720542 | AlphaScreen AMA1-biotinylated RON2 peptide binding | actives 0.2% (n = 360,000) | Potency, µM (doses to about 58.2 µM), inactives show at the top dose activity change, negative = inhibition, hits mostly inhibitors;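 further: potency means the concentration at half of the fitted maximal effect; 0% = vehicle wells and -100% = peptide control; nearly all actives have a fitted effect of over 45% in size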
#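 AMA1 (3D7) with his tag at 25 nM final met compounds first, then biotinylated RON2 peptide at 25 nM; detection used donor plus acceptor beads, 10 µg/mL apiece, read by AlphaScreen after 30 min at room temperature.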
# * hit, by the source's call; ? = inconclusive; · = not tested or not shown; [ ] = dose if it differs, or a comment. Unless noted, the call rests on the fitted dose curve; in most records, active means well fitted curve in the direction sought with a large enough effect; inconclusive means small, poorly fitted or top-dose-only effect, or another doubt; inactive means no such curve, though single readings can be large; an effect the other way counts as inactive or inconclusive.
SMILES,Shiga toxin inh,Pf growth 96h,Pf growth 48h,HCV inh,Cycloheximide cs,AMA1 RON2 block
O=C(Nc1ccc(Cl)cc1)NC1CCCC1Cc1ccco1 (configuration not stated),47*,?,10µM*,-19%,41*,6%
CC(C)Nc1cc(C(C)(C)C)nc2c(-c3ccccc3)cnn12,151*,13µM*,?,?,55*,32%
C[C@@H]1C(=O)O[C@H]2[C@H](O)[C@@]34[C@H]5C[C@@H](C(C)(C)C)[C@]36[C@@H](OC(=O)[C@@H]6O)O[C@@]4(C(=O)O5)[C@@]12O,-5,21%,25%,-3%,1,-8%
CCOc1ccccc1NC(=O)Nc1cc(C(=O)O)ccc1C,-2,?,16%,-7%,-6,0%
CC1CCc2nc(NC(=O)Cc3cccs3)sc2C1 (configuration not stated),94*,·,142%,?,48*,-4%
COc1ccccc1N(C)S(=O)(=O)c1ccc(Cl)c(C(=O)Nc2ccccc2N2CCOCC2)c1,·,·,·,4%,·,-29%
COC(=O)Cc1ccc(NC(C)=O)cc1,·,42%,20%,9%,·,11%
N#CCc1nn(Cc2ccc(F)cc2)c(=O)c2ccccc12,-4,1%,8%,?,-2,12%
COc1ccc(C(=O)NC(=S)N2CCCc3ccccc32)cc1OC,15,?,9%,?,21*,31%
O=C(c1cc([N+](=O)[O-])[nH]n1)N1CCSCC1,-4,20%,2%,0%,-1,-1%
COc1ccc(Br)cc1CN(C)CC(O)COc1ccc(Br)cc1 (configuration not stated),-10,?,?,?,1,?
Cc1cccn2c(=O)c3cc(C(=O)NCc4ccco4)c(=N)n(CCOCCO)c3nc12,4,?,1.5µM*,-11%,1,-14%
OC(COc1ccc(-c2ccccc2)cc1)CN1CCCCC1 (configuration not stated),·,·,·,·,·,-2%
CC(C)CCC(=O)OC1CCC2C3CCC4=CC(=O)CC[C@]4(C)C3CC[C@]12C (some centres not stated),·,12µM*,13µM*,·,·,·
C[C@H](CO)N1C[C@H](C)[C@H](CN(C)S(=O)(=O)c2ccc3ccccc3c2)OCc2cnnn2CCCC1=O,·,·,·,·,·,2%
COc1ccc(OCc2ccc(/C=N\NC(=O)c3sccc3C)o2)cc1,68*,35%,34%,-17%,25*,68%
O=C(Nc1ccc(OC(F)(F)F)cc1)NC1CCC(Oc2ccc(C(=O)O)cc2)CC1 (configuration not stated),·,52%,?,-6%,·,13%
COc1cccc(/C=N/NC(=O)c2ccoc2C)c1,57*,293%,190%,4%,42*,10%
O=S1(=O)CC(N2CCCC2)CN1Cc1ccccc1 (configuration not stated),·,·,·,·,·,7%
Clc1nc(Cl)nc(-c2cn(-c3ccccc3)c3ccccc23)n1,0,-4%,31%,-6%,-1,?
Cc1cc(NCc2ccccc2)nc(-c2ccccc2O)n1,25,49%,?,?,29,28%
NC(=S)N=Nc1c(O)n(Cc2ccc(Br)cc2)c2ccccc12,-7,40%,?,1µM*,1,5%[2.32 µM]
COc1ccc(-c2[nH]ncc2CN(C)Cc2nonc2C)c(OC)c1,-7,10µM*,9%,1%,1,16%
Cc1ccc(OCCc2csc(N)n2)cc1,54*,89%,61%,?,34*,11%
O=c1c2c(nc3cc(-c4ccc(F)cc4)[nH]n13)CCCC2,74*,29%,401%,0%,39*,-11%
SMILES,Shiga toxin inh,Pf growth 96h,Pf growth 48h,HCV inh,Cycloheximide cs,AMA1 RON2 block
COc1ccccc1C=CC(=O)C=Cc1ccccc1OC,·,·,·,?,·,-26%
CCn1nc2cc(C(=O)NCCc3cccs3)ccc2c1OC,75*,-12%,183%,-10%,40*,6%
Cc1cc2ccccn2c1C(=O)c1cccc([N+](=O)[O-])c1,14,16%,-3%,2%,-2,-24%
CN1CCN(c2nc3c(c(=O)[nH]c(=O)n3C)n2Cc2ccccc2)CC1,-8,0.59µM*,5%,14%,-4,-16%
Cc1cccc(C)c1NC(=O)CNC(=O)C1CC(=O)N(Cc2ccccc2)C1 (configuration not stated),·,1%,1%,14%,·,-6%
Cc1cccc(Oc2ccc(Cl)cc2N)c1,89*,28%,34%,-2%,34*,0%
CCN(CC)CCNCC(=O)N1c2ccccc2CCc2ccc(NC(=O)OC)cc21,-13,?,?,5%,1,20%
COC(=O)[C@@H]1CC2=CC(=O)CC[C@]2(C)[C@@]23O[C@@H]2C[C@@]2(C)[C@H](CC[C@@]24CCC(=O)O4)[C@@H]13,-8,·,·,·,-4,·
CCn1cc(CNC(=O)c2ccc(OC3CCN(Cc4ccccn4)CC3)cc2)cn1,23,?,25%,10µM*,-2,54%
Cc1[nH]c(C)c(C(=O)/C=C/c2ccc([N+](=O)[O-])cc2)c1C,129*,-22%,?,?,60*,-3%
COC(=O)c1ccc(C(=O)OC)c(NC(=S)N2CCN(c3ccccn3)CC2)c1,9,?,?,-2%,9,-12%
COc1ccc(C(=O)OC(C(=O)c2ccc(C)cc2)c2ccccc2)cc1 (configuration not stated),-8,7%,?,18%,3,10%
Cc1ccc2[nH]c(=O)c(CN(CCc3ccccc3)C(c3nnnn3Cc3ccco3)C(C)C)cc2c1 (configuration not stated),40*,?,3.3µM*,-27%,15,4%
CCc1ccc(NS(=O)(=O)c2ccc3[nH]cc(C(=O)N4CCc5ccccc54)c(=O)c3c2)cc1,25*,?,88%,-3%,35*,-2%[11.6 µM]
CC1Cc2cccc3ccc(=O)n(c23)C1 (configuration not stated),·,·,·,7%,·,-2%
O=C(CS(=O)(=O)c1ccccc1)c1cc2cc(F)ccc2oc1=O,45*,-3%,4%,4%,50*,-11%
Cc1onc(-c2ccncc2)c1C(=O)O,55*,35%,14%,15%,27*,0%
CCOC(=O)N1CCN(C(=O)CSCC(=O)Nc2nc(-c3ccc(OC)cc3)cs2)CC1,-3,?,?,?,10,14%
Cc1ccc(/C=C/C(=O)N2CCCN(C(=O)/C=C/c3ccc(C)cc3)CC2)cc1,34,?,13%,0%,16*,-1%
CCOc1c2ccc(C(=O)NCCc3ccc(C)cc3)cc2nn1CC,23,42%,-14%,-18%,1,-3%
